# Measured values from PubChem BioAssay (NCATS).
# Inconclusive results are not listed. Active and inactive are the calls of the source. The call rests on the fitted dose curve; in most records, active means well fitted cell-killing curve with a large enough effect; inconclusive means small, poorly fitted or top-dose-only effect, or effect the other way; inactive means no such curve, though single readings can be large or run the other way.
# Assay: Quantitative High-Throughput drug screen in 47 multiple myeloma cell lines against the NCATS MIPE library collection: EJM_DSMZ cell viability assay (AID 1918926; further: nearly all actives have a fitted effect of over 30% in size)
# Conditions: EJM myeloma cell viability, CellTiter-Glo ATP, 48 h; series mostly up to 45.8 µM; viability, % of control: at the top concentration
# Source text: PI: Beverly A. Mock Ph.D.
# Laboratory of Cancer Biology and Genetics,
# Center for Cancer Research, National Cancer Institute,
# National Institute of Health, Bethesda, Maryland
# Drug resistance and disease progression are common in multiple myeloma (MM) patients, underscoring the need for new therapeutic combinations. […] We hypothesized that effective combinations would reduce MYC expression and enhance p16 activity. […] These preclinical data identify potentially useful drug combinations for evaluation in drug-resistant MM and reveal potential mechanisms of combined drug sensitivity.
# Described herein is the primary MIPE qHTS used to cherrypick compounds. Validated compounds were then further tested for potential synergistic activiy.
# [1] Peat TJ, Gaikwad SM, Dubois W, Gyabaah-Kessie N, Zhang S, Gorjifard S, Phyo Z, Andres M, Hughitt VK, Simpson RM, Miller MA, Girvin AT, Taylor A, Williams D, D'Antonio N, Zhang Y, Rajagopalan A, Flietner E, Wilson K, Zhang X, Shinn P, Klumpp-Thomas C, McKnight C, Itkin Z, Chen L, Kazandijian D, Zhang J, Michalowski AM, Simmons JK, Keats J, Thomas CJ, Mock BA. Drug combinations identified by high-throughput screening promote cell cycle transition and upregulate Smad pathways in myeloma. Cancer Lett. 2023 Aug 1;568:216284. doi: 10.1016/j.canlet.2023.216284. Epub 2023 Jun 24. PMID: 37356470; PMCID: PMC10408729.
# SEQUENCE No. (e.g., 1, 2, 3, etc.); […] (e.g., Cells, Incubation, Reagent, etc.); VALUE and DESCRIPTION.
# 1; Cells; 5 uL; white, solid bottom 1536-well Greiner assay plate.
# 2; Compounds; 23 nL; Kalypsis pin tool (Wako USA) equipped with a 1536-well pin head to transfer to the assay plates.
# 3; Incubation; 48 hours; 37C incubation.
# 4; Reagent;5uL; CellTiter Glo (Promega).
# 5; Detector; 425V; Luminescence; Viewlux PerkinElmer.
# NOTES (numbers refer to Sequence numbers above)
# 1. The cell-based screening methods employed in this study were like those previously published. Briefly, the corresponding myeloma cell lines were screened in 1,536-well plates with 500 cells, 5-uL per well for inhibition of cell viability (assessed by measuring ATP levels with CellTiterGlo).
# 2. NCATS MIPE 4.0 library of approved and investigational drugs were added using the Kalypsis pin tool. Wells treated with DMSO only for 100% viability and media only wells for 0% viability were used as controls.
# 3. The assay plates were covered and incubated for 48 hours in a 37C, 5% CO2 incubator with controlled humidity.
# 4. After 48 hours, CellTilter-GloTM luminescent substrate mix (Promega) reagent was added to the assay plate and plates we incubated for 5 min at room temperature.
# 5. Signal was measured as median relative luminescence units on a ViewLux (PerkinElmer) multiplate reader.
# [1] Heske CM, Davis MI, Baumgart JT, Wilson K, Gormally MV, Chen L, Zhang X, Ceribelli M, Duveau DY, Guha R, Ferrer M, Arnaldez FI, Ji J, Tran HL, Zhang Y, Mendoza A, Helman LJ, Thomas CJ. Matrix Screen Identifies Synergistic Combination of PARP Inhibitors and Nicotinamide Phosphoribosyltransferase (NAMPT) Inhibitors in Ewing Sarcoma. Clin Cancer Res. 2017 Dec 1;23(23):7301-7311. doi: 10.1158/1078-0432.CCR-17-1121. Epub 2017 Sep 12. PMID: 28899971; PMCID: PMC6636827.
# Potency means the concentration at half of the fitted maximal effect.
SMILES,"viability, % of control",Potency
CC1=C(C(=O)Nc2cc3cn[nH]c3cc2F)C(c2ccc(C(F)(F)F)cc2)CC(=O)N1 (stereo not given),108% (inactive),
CN(C)CCOc1ccc(-c2nc(-c3ccc4c(c3)CCC4=NO)c(-c3ccncc3)[nH]2)cc1,,23.5 µM (active)
COc1ccc(-c2ccc3ncc4c(c3c2)n(-c2ccc(N3CCNCC3)c(C(F)(F)F)c2)c(=O)n4C)cn1,,0.0332 µM (active)
Cc1ccc2c(c1)c1c(n2CCc2ccc(C)nc2)CCN(C)C1,80.4% (inactive),
COc1ccnc(CS(=O)c2nc3ccc(OC(F)F)cc3[nH]2)c1OC (stereo not given),110% (inactive),
Cc1cc(OCCCS(C)(=O)=O)cc(C)c1-c1cccc(COc2ccc3c(c2)OC[C@H]3CC(=O)O)c1,78.6% (inactive),
NC(=O)c1ncn([C@@H]2O[C@H](CO)[C@@H](O)[C@@H]2O)n1,112% (inactive),
COc1cc2c(cc1Cc1cccc(Cl)c1F)c(=O)c(C(=O)O)cn2[C@H](CO)C(C)C,,20.9 µM (active)
CCCCCCCCCCCCCCCC(=O)O[C@H]1[C@@H](O)[C@@H](O)[C@@H]([C@H](NC(=O)[C@@H]2C[C@@H](CCC)CN2C)[C@H](C)Cl)O[C@@H]1SC,74.4% (inactive),
c1ccc(CNc2nc(N3CCOc4ccccc43)nc3c2CCCC3)cc1,89.5% (inactive),
O=c1[nH]c(=O)n([C@H]2C[C@@H](O)[C@@H](CO)O2)cc1I,103% (inactive),
CC(C)Oc1cc(Nc2nc(N[C@@H](C)c3ccc(F)cn3)ncc2Cl)[nH]n1,,20.9 µM (active)
CC(C)(O)CC(=O)NCCn1ccc2ncnc(Nc3ccc(Oc4cccc(C(F)(F)F)c4)c(Cl)c3)c21,,1.87 µM (active)
COc1ccc2c(c1)CC[C@H]1[C@@H]2CC[C@]2(C)[C@@H](NCCCCCCN3C(=O)C=CC3=O)CC[C@H]12,108% (inactive),
O=C1CN2Cc3c(ccc(Cl)c3Cl)N=C2N1,76.1% (inactive),
COc1nccc(-c2c(-c3ccc(F)cc3)ncn2C2CCNCC2)n1,97.4% (inactive),
NS(=O)(=O)c1ccc(Nc2nc(OCC3CCCCC3)c3[nH]cnc3n2)cc1,,23.5 µM (active)
Cc1cc2nc3c(=O)[nH]c(=O)nc-3n(CC(O)C(O)C(O)CO)c2cc1C (stereo not given),,1.18 µM (active)
O=C(Nc1cccc2c(=O)cc(-c3nn[nH]n3)oc12)c1ccc(OCCCCc2ccccc2)cc1,76.8% (inactive),
N[C@@H](CC(=O)N1CCn2c(nnc2C(F)(F)F)C1)Cc1cc(F)c(F)cc1F,98% (inactive),

SMILES,"viability, % of control",Potency
OC[C@H]1O[C@@H](O[C@H]2[C@@H](O)[C@@](O)(CO)O[C@@H]2CO)[C@H](O)[C@@H](O)[C@@H]1O,99.5% (inactive),
Clc1ccc(C2(c3ccc(-c4cn[nH]c4)cc3)CCNCC2)cc1,,20.9 µM (active)
Cc1[nH]c(C=C2C(=O)Nc3ccc(S(=O)(=O)N(C)c4cccc(Cl)c4)cc32)c(C)c1C(=O)N1CCN(C)CC1,,23.5 µM (active)
O=C(c1ccc(C=Cc2n[nH]c3ccccc23)cc1)N1CCNCC1,,20.9 µM (active)
CC(=O)Nc1cccc(-n2c(=O)n(C3CC3)c(=O)c3c(Nc4ccc(I)cc4F)n(C)c(=O)c(C)c32)c1,,0.0372 µM (active)
COc1ccc(-c2nc3ccc(C4=NNC(=O)CC4C)cc3[nH]2)cc1 (stereo not given),114% (inactive),
O=C(c1ccc(C(=O)N2CCC(N3CCCC3)CC2)c(Nc2ccccc2)c1)N1CCC(N2CCCC2)CC1,,14.8 µM (active)
OC[C@H]1O[C@@H](Oc2ccc(O)cc2)[C@H](O)[C@@H](O)[C@H]1O,80.2% (inactive),
COc1cc2nc(-c3cc(F)ccc3O)nc(N[C@@H]3CNC[C@@H]3C(C)(C)O)c2cc1OC,,11.8 µM (active)
O=C1Nc2ccc(I)cc2C1=Cc1cc(Br)c(O)c(Br)c1,87.9% (inactive),
CC1C(=O)OC2C(O)C34C5CC(C(C)(C)C)C36C(OC(=O)C6O)OC4(C(=O)O5)C12O (stereo not given),84.3% (inactive),
CSc1cccc(Nc2ncc3cc(-c4c(Cl)cccc4Cl)c(=O)n(C)c3n2)c1,,6.62 µM (active)
NC[C@H]1O[C@H](O[C@@H]2[C@@H](O)[C@@H](O[C@H]3O[C@H](CO)[C@@H](O)[C@H](N)[C@@H]3O)[C@H](N)C[C@@H]2N)[C@H](O)[C@@H](O)[C@H]1O,96.9% (inactive),
CN(C)c1nc(Cc2ccc(NC(=O)c3ccc(C(F)(F)F)cc3)cc2)nc(N(C)C)c1CC(=O)O,93% (inactive),
N#Cc1c(N(CC(=O)O)CC(=O)O)sc(C(=O)O)c1CC(=O)O,111% (inactive),
Nc1ccc(-c2ccc3ncc4ccc(=O)n(-c5cccc(C(F)(F)F)c5)c4c3c2)cn1,,0.0187 µM (active)
CN(C)CCOc1ccc(C(=C(CCCl)c2ccccc2)c2ccccc2)cc1,,18.7 µM (active)
O=c1[nH]c(=O)n([C@H]2C[C@@H](O)[C@@H](CO)O2)cc1C(F)(F)F,,1.66 µM (active)
COc1ccc2ccc(=O)oc2c1CC=C(C)C,,1.48 µM (active)
CCCCOCCOc1nc(-c2ccc(C(=O)O)c(F)c2)sc1C,108% (inactive),
